Screen size: about 3,400 compounds; about 840 (25%) were called active. Not shown: some 11% with an inconclusive outcome. A selection follows. Entries with a potency or affinity are not part of this list. Unmarked numbers belong to inactive results.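 Rule for the calls: active = fitted half-maximal concentration of signal decrease at or below twice the sample's top tested concentration; inconclusive = flat curve between -70 and -30 percent, or poor fit; inactive = flat within 30 percent, signal rise, or potency above limit.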
Assay: inhibitors of Toxoplasma growth in IFN-γ-primed HeLa – cell-based, ME49Luc, luciferase, 72 h, dose response (AID 1259418)
Conditions: T. gondii ME49Luc in IFN-y HeLa, stronger effect = lower value, -100% = high-dose IFN-γ control wells; at 19.5 µM unless noted

SMILES | max activity
CCOc1ccc(-c2nc3c(s2)CN(C(=O)Nc2cc(C)ccc2OC)CC3)cc1 | 14.6%
COc1ccc(OCC(=O)N2CCC(C(=O)NCCc3csc(-c4ccccc4)n3)CC2)cc1 | 12.9%
COc1ccc(-c2nc3c(s2)CN(S(=O)(=O)c2ccc(NC(C)=O)cc2)CC3)cc1 | 17.2% [at 10 µM]
CCCCCNC(=O)CCC1Nc2c3ccccc3nc(=S)n2C1=O (configuration not stated) | 12.1% [at 5 µM]
O=C(NCCc1csc(-c2ccccc2)n1)[C@H]1CCCN1C(=O)c1ccccc1Br | -16.7% [at 0.16 µM]
CCOc1ccccc1C(=O)N1CCC(C(=O)NCCc2csc(-c3ccccc3)n2)CC1 | -11.4% [at 5 µM]
Cc1nc(CCNC(=O)C2CCN(C(=O)c3ccccc3Cl)CC2)cs1 | -5.21% [at 1.35 µM]
O=C(NCCc1csc(-c2ccccc2)n1)C1CCN(C(=O)c2cccc(Cl)c2)CC1 | 7.04% [at 0.68 µM]
O=C(NCCc1csc(-c2ccccc2)n1)C1CCN(C(=O)c2ccc(F)c(F)c2)CC1 | 18% [at 5 µM]
Cc1ccccc1C(=O)N1CCC(C(=O)NCCc2csc(-c3ccccc3)n2)CC1 | 23.4% [at 1.35 µM]
O=C(Nc1ccc(-c2nc(-c3ccccc3)co2)cc1)Nc1cccc(Br)c1 | 8.78% [at 10 µM]
COc1ccc(CNc2nc(SCc3ccc(F)cc3)nc3ccccc23)cc1 | 10.3%
COc1cc(Nc2nc(SCc3ccc(Cl)cc3)nc3ccccc23)cc(OC)c1 | 21% [at 5 µM]
Fc1ccc(Nc2nc(SCc3cccc(Cl)c3)nc3ccccc23)cc1 | -13.6% [at 1.35 µM]
CCOC(=O)CSc1nc(Nc2ccc(F)c(F)c2)c2ccccc2n1 | -35.1% [at 0.35 µM]
Fc1ccc(CSc2nc(Nc3ccc(F)c(F)c3)c3ccccc3n2)cc1 | 9.75% [at 1.35 µM]
Fc1ccc(Nc2nc(SCc3ccccc3Cl)nc3ccccc23)cc1 | 17.7% [at 0.68 µM]
COc1ccc(-c2noc(C3CCCN3C(=O)c3sc(C)nc3C)n2)cc1 (configuration not stated) | 11.1% [at 0.35 µM]
COc1ccc(CNC(=O)CCC2N=C3c4ccccc4N=C(SCc4cc(=O)n5ccccc5n4)N3C2=O)cc1 (configuration not stated) | 14.6% [at 1.35 µM]
Cc1csc(-c2csc(S(=O)(=O)N3CCC(Cc4ccccc4)CC3)c2)n1 | -14% [at 0.35 µM]
O=C(CCC1Nc2c3ccccc3nc(=S)n2C1=O)NCc1ccc(F)cc1 (configuration not stated) | 21.3%
Cc1cccc(-c2nc(CSc3nc4c(c(=O)[nH]3)CN(Cc3ccc(F)cc3)CC4)c(C)o2)c1 | 16.6% [at 0.16 µM]
CSc1ccc(-c2noc(-c3nnn(Cc4nc(-c5ccccc5)oc4C)c3C)n2)cc1 | 13.9%
COc1ccc(S(=O)(=O)Nc2ccc(-c3nc(-c4ccc(C)c(C)c4)co3)cc2)cc1 | 54.5% [at 10 µM]

SMILES | max activity
CCn1nnc2c(NCCn3ccc4ccccc43)ncnc21 | -27.3%
Cc1nc(-c2cc(S(=O)(=O)N3CCC(C)CC3)c(C)s2)sc1C | -8.09% [at 0.68 µM]
Cc1nc(-c2cc(S(=O)(=O)NCCN3CCC(C)CC3)c(C)s2)sc1C | 16.1% [at 0.35 µM]
COc1ccc(NC(=O)Nc2ccc(-c3nc(-c4ccc(C)cc4)co3)cc2)cc1OC | -10.2% [at 1.35 µM]
COc1ccc(CC(=O)N2CCC3(CC2)Nc2cc(F)ccc2-n2cccc23)cc1 | 9.99% [at 0.16 µM]
Cc1ccc(-c2coc(-c3ccc(NS(=O)(=O)c4ccc(Br)cc4)cc3)n2)cc1C | 22% [at 0.68 µM]
CN1C(=O)c2cc(NC(=O)Cc3cccs3)ccc2OC[C@@H]2O[C@H](CC(=O)N[C@@H]3CCN(Cc4ccccc4)C3)CC[C@@H]21 | 12.6% [at 0.6 µM]
CN1C(=O)c2cc(NC(=O)Cc3cccs3)ccc2OC[C@@H]2O[C@H](CC(=O)N[C@H]3CCN(Cc4ccccc4)C3)CC[C@@H]21 | 21.7%
Cc1ccc(-c2coc(-c3ccc(NC(=O)Nc4ccccc4)cc3)n2)c(C)c1 | 15.7% [at 0.16 µM]
Cc1ccc(N2CCN(C(=O)c3ccc(-c4csc(C5CC5)n4)cc3)CC2)c(C)c1 | 4.42%
COc1cc(NC(=O)Nc2ccc(-c3nc(-c4ccccc4)co3)cc2)cc(OC)c1 | 11.5% [at 0.16 µM]
Cc1ccc(-c2nc3c(s2)CN(C(=O)Nc2cccc(C)c2)CC3)cc1 | 26.8% [at 10 µM]
COc1cccc(-c2nc3c(s2)CN(C(=O)Nc2ccc(OC)c(OC)c2)CC3)c1 | 7.26%
Cc1ccc(-c2nc3c(s2)CN(C(=O)Nc2ccccc2C)CC3)cc1 | 18.7%
COc1cccc(-c2nc3c(s2)CN(C(=O)Nc2ccc(C)c(C)c2)CC3)c1 | 12.6% [at 2.6 µM]
COc1ccc(-c2nc3c(s2)CN(C(=O)Nc2ccc(C)cc2C)CC3)cc1 | 24.8%
COc1ccc(-c2nc3c(s2)CN(C(=O)Nc2cc(C)cc(C)c2)CC3)cc1 | 17.7%
Cc1nc(CCNC(=O)C2CCN(S(=O)(=O)c3ccc(F)c(F)c3)CC2)cs1 | 10.4% [at 5 µM]
Cc1ccc2c(c1C)-n1cccc1C1(CCN(C(=O)c3cccc(F)c3)CC1)N2 | -11.1% [at 0.35 µM]
O=C(NCCN1CCCC1)C1CCN(Cc2cc3ccccc3n2Cc2ccccc2Cl)CC1 | 6.81%
O=C(NCc1cccnc1)C1CCN(Cc2cc3ccccc3n2Cc2ccccc2Cl)CC1 | -4.69% [at 1.35 µM]
Cc1ccccc1Cn1c(CN2CCC(C(=O)NCCC(C)N3CCCC3)CC2)cc2ccccc21 (configuration not stated) | 15.2% [at 0.16 µM]
O=C(Nc1ccc(-c2nc(-c3ccccc3)co2)cc1)Nc1ccccc1F | 103%

From PubChem BioAssay AID1259418 (Broad Institute, 2018)
